# According to PubChem BioAssay:
# Activity calls are given as the source filed them. The rule behind the calls is not given here.
# Target: L-lactate dehydrogenase (Plasmodium falciparum (isolate CDC / Honduras)) (UniProt Q27743)
# Experiment: PfLDH activity inhibition – cell lysate, 3D7 strain, counter-screen for P. falciparum growth inhibition project (AID 2304);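 note: 0% = vehicle and 100% = reference inhibitor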
# Settings: P. falciparum 3D7 crude extract, LDH APAD/NBT absorbance; at 2 µM; hits give high values
# Chain of L-lactate dehydrogenase (Plasmodium falciparum (isolate CDC / Honduras)) (Q27743 whole entry, looked up): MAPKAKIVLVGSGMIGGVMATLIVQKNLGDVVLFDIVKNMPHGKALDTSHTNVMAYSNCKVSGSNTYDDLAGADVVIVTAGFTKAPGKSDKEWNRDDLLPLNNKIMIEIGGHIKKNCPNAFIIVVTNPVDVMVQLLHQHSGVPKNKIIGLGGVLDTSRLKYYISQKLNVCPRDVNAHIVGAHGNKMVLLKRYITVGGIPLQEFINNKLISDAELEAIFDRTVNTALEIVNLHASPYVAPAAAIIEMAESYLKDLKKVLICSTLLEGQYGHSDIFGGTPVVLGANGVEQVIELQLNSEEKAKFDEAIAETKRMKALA
row,Compound,inhibition
1,CC(C)(C)C(=O)N1CCN(c2ccc([N+](=O)[O-])c(NC3CC3)c2)CC1,3% (inactive)
2,CCc1c[nH]c2c(N3CCCC3=O)cc(C(=O)N[C@@H](Cc3ccccc3)[C@H](O)CNC(C)(C)c3cccc(OC)c3)cc12,2% (inactive)
3,Cc1ccc2[nH]c(-c3ccc(/C=C/C(=O)NC4CCN(Cc5ccccc5)CC4)cc3)nc2c1C,4% (inactive)
4,Cc1ccc(C(=O)c2oc3ccc4c(C)cc(=O)oc4c3c2C)cc1,1% (inactive)
5,COc1ccc2nccc(C(=O)NC3CCC(CCN4CCc5cc(C#N)ccc5C4)CC3)c2c1 (stereo not given),1% (inactive)
6,CCC(CO)NCC(O)Cn1c2ccc(Br)cc2c2cc(Br)ccc21 (stereo not given),-6% (inactive)
7,COCn1ncc2cc(-c3cccc(NC(=O)c4csc(NC(C)=O)n4)c3)ccc21,7% (inactive)
8,Cc1ccc(CNC(=O)[C@H](CCCN)Nc2nc(Nc3ccccc3)ncc2C)cc1,-2% (inactive)
9,Cc1ccc(C(=O)Cn2nc(-c3ccc(C)c(S(=O)(=O)N4CCCC4)c3)ccc2=O)cc1,-3% (inactive)
10,Cc1cc2nc(-c3ccc(/C=C/C(=O)NCc4ccc(Cl)c(Cl)c4)cc3)[nH]c2cc1C,-1% (inactive)
11,CC(C)C[C@@H](CNC[C@H](CC(C)C)NC(=O)OC(C)(C)C)NC(=O)OC(C)(C)C,1% (inactive)
12,CCc1nc2ccc(C(=O)OC)nc2n1Cc1ccc2oc(-c3ccccc3N)c(Br)c2c1,-2% (inactive)
13,Oc1ccc(C2CNCCc3c2cc(O)c(OCc2ccccc2)c3Cl)cc1 (stereo not given),5% (inactive)
14,COc1ccccc1C(=O)Nc1cccc(N2CCC(NCc3ccc(-n4cccn4)cc3)CC2)c1,-1% (inactive)
15,Fc1ccc(-c2cncc(Nc3ccncc3)n2)cc1,-1% (inactive)
16,NC(=O)c1cccc(C(=O)Nc2cccc(-c3csc(-c4nc5ccccc5[nH]4)c3)c2)c1,0% (inactive)
17,O=C(/C=C/c1ccc(C(F)(F)F)cc1)NCCCCCN1CCC(c2c[nH]c3ccccc23)CC1,1% (inactive)
18,CCCOc1cc(OCCC)cc(-c2cc(=O)c3ccccc3[nH]2)c1,-2% (inactive)
19,Cc1c(CCC#N)c(NCc2ccccc2)n2c(nc3ccccc32)c1C#N,2% (inactive)
20,CS(=O)(=O)c1ccccc1CNC(=O)c1cccc(-c2ccc(-c3nc4ccc(C(F)(F)F)cc4[nH]3)cc2)c1,3% (inactive)

row,Compound,inhibition
1,CCN(CCCN1CCCCC1)c1cc(C)nc(Nc2ccc(C(C)C)cc2)n1,2% (inactive)
2,CC(C)(C)OC(=O)N[C@@H](Cc1ccccc1)C(=O)Nc1cccc(-c2cccc(NC(=O)[C@H](Cc3ccccc3)NC(=O)OC(C)(C)C)c2)c1,6% (inactive)
3,OC(CNCc1ccccc1OCc1ccccc1)c1cccc(Br)c1 (stereo not given),0% (inactive)
4,N#Cc1cc([N+](=O)[O-])ccc1-n1nc(C(N)=O)n(Cc2cccc(F)c2)c1=S,-4% (inactive)
5,CCC1CN2CCc3c([nH]c4ccccc34)C2CC1CC1=NCCc2c1[nH]c1ccccc21 (stereo not given),-8% (inactive)
6,CC1(C)N=C(N)N=C(N)N1OCCCOc1ccccc1N,8% (inactive)
7,O=C(/C=C/c1ccc(Cl)cc1)NCCCCCN1CCCC(C(=O)Nc2cccc(Cl)c2)C1 (stereo not given),0% (inactive)
8,COc1ccc(CN2CCC(Oc3cccc(NC(=O)c4ccc(C(F)(F)F)cc4)c3)CC2)cc1,-6% (inactive)
9,O=C(Nc1ccc(-c2cccc(-c3nc4ccc(C(F)(F)F)cc4[nH]3)c2)cc1)c1ccncc1,-4% (inactive)
10,O=C1CSc2ccc(CNC3CCN(CCc4c(Cl)cnc5ccc(Cl)cc45)CC3)nc2N1,2% (inactive)
11,Cc1ccc(NC(=O)c2nc(N3CCN(c4ccncc4)CC3)ccc2Cl)cc1F,-5% (inactive)
12,O=C(/C=C/c1ccc(Cl)c(Cl)c1)NCCCCCN1CCCN(C(=O)Nc2cc(Cl)nc(Cl)c2)CC1,-1% (inactive)
13,CCc1cn2c3c(cc(C(=O)N[C@@H](Cc4ccccc4)[C@H](O)CN[C@@H](C)CC)cc13)N(C)S(=O)(=O)CC2,-2% (inactive)
14,Cc1cc(NN=Cc2ccccn2)c2cc(F)ccc2n1,5% (inactive)
15,CC(=O)Nc1nc(C(=O)Nc2ccc(-c3cccc(-c4nc5ccc(F)cc5[nH]4)c3)cc2)cs1,-7% (inactive)
16,CCOc1ccc(C(=O)N2CCOC(CCN3CCC(c4ccccc4)CC3)(c3ccc(Cl)c(Cl)c3)C2)cc1 (stereo not given),8% (inactive)
17,CN(C(=O)c1ccc(Br)cc1)c1ccccc1[N+](=O)[O-],2% (inactive)
18,CCCn1c(Sc2ccc(C#N)c([N+](=O)[O-])c2)nnc1-c1ccc(Cl)cc1,-3% (inactive)
19,FC(F)(F)c1cccc(Nc2nc3nonc3nc2NC2C3CC4CC(C3)CC2C4)c1 (stereo not given),-2% (inactive)
20,O=C(Cc1cnc[nH]1)Nc1cccc(-c2ccc(-c3nc4ccc(C(F)(F)F)cc4[nH]3)cc2)c1,-1% (inactive)

# Test system: not listed separately
# Experiment: inhibition of 3D7 malaria parasite growth – strain 3D7 (AID 2306);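 note: 0% = DMSO wells and 100% = chloroquine plus artemisinin control wells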
# Settings: P. falciparum 3D7 erythrocytic growth, LDH absorbance, 72 h; at 2 µM; hits give high values
row,Compound,growth inhibition
1,CC(C)(C)C(=O)N1CCN(c2ccc([N+](=O)[O-])c(NC3CC3)c2)CC1,95% (active)
2,CCc1c[nH]c2c(N3CCCC3=O)cc(C(=O)N[C@@H](Cc3ccccc3)[C@H](O)CNC(C)(C)c3cccc(OC)c3)cc12,93% (active)
3,Cc1ccc2[nH]c(-c3ccc(/C=C/C(=O)NC4CCN(Cc5ccccc5)CC4)cc3)nc2c1C,101% (active)
4,Cc1ccc(C(=O)c2oc3ccc4c(C)cc(=O)oc4c3c2C)cc1,86% (active)
5,COc1ccc2nccc(C(=O)NC3CCC(CCN4CCc5cc(C#N)ccc5C4)CC3)c2c1 (stereo not given),97% (active)
6,CCC(CO)NCC(O)Cn1c2ccc(Br)cc2c2cc(Br)ccc21 (stereo not given),100% (active)
7,COCn1ncc2cc(-c3cccc(NC(=O)c4csc(NC(C)=O)n4)c3)ccc21,89% (active)
8,Cc1ccc(CNC(=O)[C@H](CCCN)Nc2nc(Nc3ccccc3)ncc2C)cc1,97% (active)
9,Cc1ccc(C(=O)Cn2nc(-c3ccc(C)c(S(=O)(=O)N4CCCC4)c3)ccc2=O)cc1,94% (active)
10,Cc1cc2nc(-c3ccc(/C=C/C(=O)NCc4ccc(Cl)c(Cl)c4)cc3)[nH]c2cc1C,98% (active)
11,CC(C)C[C@@H](CNC[C@H](CC(C)C)NC(=O)OC(C)(C)C)NC(=O)OC(C)(C)C,88% (active)
12,CCc1nc2ccc(C(=O)OC)nc2n1Cc1ccc2oc(-c3ccccc3N)c(Br)c2c1,93% (active)
13,Oc1ccc(C2CNCCc3c2cc(O)c(OCc2ccccc2)c3Cl)cc1 (stereo not given),98% (active)
14,COc1ccccc1C(=O)Nc1cccc(N2CCC(NCc3ccc(-n4cccn4)cc3)CC2)c1,86% (active)
15,Fc1ccc(-c2cncc(Nc3ccncc3)n2)cc1,88% (active)
16,NC(=O)c1cccc(C(=O)Nc2cccc(-c3csc(-c4nc5ccccc5[nH]4)c3)c2)c1,101% (active)
17,O=C(/C=C/c1ccc(C(F)(F)F)cc1)NCCCCCN1CCC(c2c[nH]c3ccccc23)CC1,101% (active)
18,CCCOc1cc(OCCC)cc(-c2cc(=O)c3ccccc3[nH]2)c1,99% (active)
19,Cc1c(CCC#N)c(NCc2ccccc2)n2c(nc3ccccc32)c1C#N,100% (active)
20,CS(=O)(=O)c1ccccc1CNC(=O)c1cccc(-c2ccc(-c3nc4ccc(C(F)(F)F)cc4[nH]3)cc2)c1,95% (active)

row,Compound,growth inhibition
1,CCN(CCCN1CCCCC1)c1cc(C)nc(Nc2ccc(C(C)C)cc2)n1,100% (active)
2,CC(C)(C)OC(=O)N[C@@H](Cc1ccccc1)C(=O)Nc1cccc(-c2cccc(NC(=O)[C@H](Cc3ccccc3)NC(=O)OC(C)(C)C)c2)c1,106% (active)
3,OC(CNCc1ccccc1OCc1ccccc1)c1cccc(Br)c1 (stereo not given),100% (active)
4,N#Cc1cc([N+](=O)[O-])ccc1-n1nc(C(N)=O)n(Cc2cccc(F)c2)c1=S,100% (active)
5,CCC1CN2CCc3c([nH]c4ccccc34)C2CC1CC1=NCCc2c1[nH]c1ccccc21 (stereo not given),100% (active)
6,CC1(C)N=C(N)N=C(N)N1OCCCOc1ccccc1N,93% (active)
7,O=C(/C=C/c1ccc(Cl)cc1)NCCCCCN1CCCC(C(=O)Nc2cccc(Cl)c2)C1 (stereo not given),96% (active)
8,COc1ccc(CN2CCC(Oc3cccc(NC(=O)c4ccc(C(F)(F)F)cc4)c3)CC2)cc1,95% (active)
9,O=C(Nc1ccc(-c2cccc(-c3nc4ccc(C(F)(F)F)cc4[nH]3)c2)cc1)c1ccncc1,101% (active)
10,O=C1CSc2ccc(CNC3CCN(CCc4c(Cl)cnc5ccc(Cl)cc45)CC3)nc2N1,101% (active)
11,Cc1ccc(NC(=O)c2nc(N3CCN(c4ccncc4)CC3)ccc2Cl)cc1F,100% (active)
12,O=C(/C=C/c1ccc(Cl)c(Cl)c1)NCCCCCN1CCCN(C(=O)Nc2cc(Cl)nc(Cl)c2)CC1,103% (active)
13,CCc1cn2c3c(cc(C(=O)N[C@@H](Cc4ccccc4)[C@H](O)CN[C@@H](C)CC)cc13)N(C)S(=O)(=O)CC2,99% (active)
14,Cc1cc(NN=Cc2ccccn2)c2cc(F)ccc2n1,100% (active)
15,CC(=O)Nc1nc(C(=O)Nc2ccc(-c3cccc(-c4nc5ccc(F)cc5[nH]4)c3)cc2)cs1,94% (active)
16,CCOc1ccc(C(=O)N2CCOC(CCN3CCC(c4ccccc4)CC3)(c3ccc(Cl)c(Cl)c3)C2)cc1 (stereo not given),88% (active)
17,CN(C(=O)c1ccc(Br)cc1)c1ccccc1[N+](=O)[O-],96% (active)
18,CCCn1c(Sc2ccc(C#N)c([N+](=O)[O-])c2)nnc1-c1ccc(Cl)cc1,96% (active)
19,FC(F)(F)c1cccc(Nc2nc3nonc3nc2NC2C3CC4CC(C3)CC2C4)c1 (stereo not given),103% (active)
20,O=C(Cc1cnc[nH]1)Nc1cccc(-c2ccc(-c3nc4ccc(C(F)(F)F)cc4[nH]3)cc2)c1,102% (active)
